SKN-1 block: blocks SKN-1 activity in C. elegans; hit rate 0.49% among 360,000; inhibition, % at 21.8 µM; AID 624304; C. elegans VP596 Pgst-4::GFP/RFP ratio, acrylamide-induced, 24 h;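 active = interference check ratio from 0.5 to 1.5 plus GFP to RFP signal ratio inhibition reaching or exceeding a fixed threshold, cut at about 30% in these data, passing the limit was not always enough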
NR1D1 modulator: modulators of human Rev-erb alpha DNA binding. P20393. Rev-erbα–FITC-DNA binding, fluorescence polarization, 90 min. activity, % at 10 µM. hit rate 0.79% among 370,000;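 active = activity above about 14%, limit read from the data; passing the limit was not always enough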;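 note: 0% = DMSO wells with 35 nM protein and 100% = DMSO wells with 750 nM protein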
PG9 Ab binder: small molecules binding HIV-1 gp120 antibody PG9 | inhibition, % at 6.7 µM | AID 624416 | TR-FRET gp120-PG9 antibody binding | hit rate 0.43% among 360,000; in the data active = inhibition above about 8.5%
EP2 modulator: modulators of human EP2 prostaglandin E2 receptor. AID 940. hit rate 0.83% among 260,000. EP2-expressing cells, cAMP HTRF FRET, PGE2 co-stimulation. P43116. induction, % at 25 µM;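 active = compounds whose cAMP rise, as percent of the full-agonist control response, exceeds 60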;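 note: rat C6 glioma line stably carrying human EP2 under a CMV promoter; the protocol text gives 20 µM as final concentration; 100% = response of wells given 1 µM PGE2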
Target sequence (P43116 whole entry, looked up): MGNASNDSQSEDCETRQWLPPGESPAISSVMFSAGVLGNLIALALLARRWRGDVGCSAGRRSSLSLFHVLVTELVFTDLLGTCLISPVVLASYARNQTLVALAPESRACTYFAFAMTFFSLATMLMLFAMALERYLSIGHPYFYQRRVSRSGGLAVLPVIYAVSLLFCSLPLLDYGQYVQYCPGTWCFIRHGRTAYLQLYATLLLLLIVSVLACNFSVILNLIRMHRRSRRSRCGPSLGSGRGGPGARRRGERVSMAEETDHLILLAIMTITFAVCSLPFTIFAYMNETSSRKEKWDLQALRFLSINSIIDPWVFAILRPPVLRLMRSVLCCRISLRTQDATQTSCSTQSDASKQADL
RAM inhibit: yeast RAM network inhibition; S. cerevisiae dse1pr::URA3 reporter, 5-FOA growth OD615, 2 d; analog-sensitive cbk1-as2 kinase mutant strain; inhibition, % at 50 µM; hit rate 1.8% among 190,000; AID 868;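 active = inhibition above a set limit, 3 SD over mean compound inhibition, cut at about 8.4% in these data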;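 note: 0% = DMSO-only wells with no growth and 100% = 10 µM 1-NA-PP1 full growth; inhibition rescues growth on 5-FOA so higher OD means more RAM inhibition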
EP2 antag: blocks the human prostaglandin E2 receptor EP2. C6 glioma cells expressing human EP2, cAMP TR-FRET; cells stimulated with saturating PGE2. inhibition, % at 25 µM. hit rate 0.52% among 260,000;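 active = percent inhibition above 40 after rounding to a whole number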;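 note: rat C6 glioma host cells with rolipram phosphodiesterase inhibitor present; the protocol text gives 20 µM as final concentration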
NR1D1 mod conf: Rev-erb alpha (human) modulation, hit confirmation. shares compounds with NR1D1 modulator. Rev-erb alpha FITC-DNA binding, fluorescence polarization, 90 min. activation, % at 25 µM. hit rate 61% among 3,000;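 active = activation at or above a set limit, or at least 3 SD above the negative control mean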;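 note: 0% = 35 nM protein with DMSO and 100% = 750 nM protein high control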
RORg DNA counter: affects RORgamma DNA binding in a Rev-erb alpha counter-screen; IC50, µM; hit rate 8% among 910; purified RORgamma protein-FITC-DNA binding, fluorescence polarization; AID 1259320; shares compounds with NR1D1 modulator;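 active = Compounds whose fitted half-maximal concentration for disrupting protein-DNA binding is below 10 micromolar; the record names Rev-erb in its text, so the target is in doubt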
Active calls of the source: *; i = inactive; x = no result shown. Only some compounds are listed: those with a hit (about 2.9% of all), similar ones and a draw of the others.

SMILES | SKN-1 block | NR1D1 modulator | PG9 Ab binder | EP2 modulator | RAM inhibit | EP2 antag | NR1D1 mod conf | others
Clc1ccccc1NN(Cc1ccncc1)c1ccccc1Cl | -7.6 | 17.8* | -0.5 | -45.2 | x | 37.6 | 10.2
O=C(Nc1ccnc(-c2cccnc2)n1)c1ccc(Cl)cc1 | -3.3 | 45.1* | -1.0 | -69.9 | 0.7 | 11.1 | 41.0* | RORg DNA counter=>40
CCc1ccc([C@H]2[C@@H]3C(=O)C[C@@H]4C(=O)N(C)C(=O)[C@@H]4[C@@H]3CN2S(=O)(=O)c2ccc(C)cc2)cc1 | -1.3 | 16.0* | 0.2 | x | x | x | 1.3
Cc1ccc(C)c(-n2c(-c3ccc(Br)cc3)csc2=NC(=O)c2ccccc2F)c1 | -2.6 | 38.0* | 4.4 | 9.1 | x | 13.2 | 48.6* | RORg DNA counter=>40
C=CCn1c(COc2ccc(Cl)cc2)nnc1SCC(=O)c1c(N)n(C)c(=O)n(C)c1=O | 0.5 | 23.7* | -0.3 | 26.9 | 4.2 | 4.9 | -14.5
O=C(COc1ccc(Cl)cc1Cl)Nc1ccc(-c2ccc(N3CCOCC3)nn2)cc1 | -2.5 | -20.6 | -7.9 | x | x | x | x
O=C(O)c1ccc(-c2ccco2)n1Cc1ccccc1 | 16.6 | 3.0 | -1.9 | 6.2 | 2.5 | 18.2 | x
CCc1ccc(-c2cc(C(F)(F)F)n3nc(C(=O)Nc4cnn(Cc5ccccc5C)c4)cc3n2)s1 | 8.4 | 37.0* | -0.3 | 6.4 | 3.8 | 10.1 | 13.5
Cc1ccccc1Cn1cc(NC(=O)c2cc(-c3ccco3)on2)cn1 | 12.2 | 0.4 | -3.8 | -18.9 | 5.5 | 13.2 | x
CCCOc1ccc(-c2csc(NC(=O)CC)n2)cc1 | x | x | x | -13.6 | x | 6.2 | x
O=C1/C(=C\c2cccc([N+](=O)[O-])c2O)SC(=S)N1Cc1ccccc1 | 15.5 | -16.2 | 0.1 | x | x | x | x
Cc1cc(C)c(S(=O)(=O)NCc2cccs2)cc1C | -8.8 | 0.1 | -0.7 | x | x | x | x
COc1ccc(C(c2nnnn2CC2CCCO2)N2CCN(c3ccc(OC)cc3)CC2)cc1 (stereo not drawn) | x | x | x | 24.2 | x | 19.4 | x
O=C(Nc1ccnn1C1CCN(Cc2ccn[nH]2)CC1)c1ccccc1 | -8.3 | 15.6* | -1.0 | x | x | x | -5.0
CSc1ccc(CCNC(=O)c2cc(-c3ccccc3)c(N3CCOCC3)s2)cc1 | -6.8 | 67.2* | 1.6 | x | x | x | 51.3* | RORg DNA counter=i
COc1ccc2c(COC(=O)c3ccc(C)c(S(=O)(=O)N4CCOCC4)c3)cc(=O)oc2c1 | 34.0 | 20.5* | -0.9 | x | x | x | 25.9*
CCOc1ccc(N=Nc2c(=O)[nH]n3c(=O)cc(C)[nH]c23)cc1 | 15.6 | 24.6* | -14.7 | 7.6 | 4.4 | 18.5 | 41.0* | RORg DNA counter=>40
CCOc1ccc(C(=O)/C=C/Nc2ccc(S(=O)(=O)Nc3cc(C)nc(C)n3)cc2)cc1 | x | 19.8* | -0.7 | x | x | x | 0.7
COc1ccc2c(CN3CCn4c(CO)nnc4C3)cn(C)c2c1 | x | x | x | -35.5 | x | 4.4 | x
CCOC(=O)c1sc(NC(=O)c2ccc(S(=O)(=O)N3CCCCCC3)cc2)nc1-c1ccccc1 | 8.2 | 28.8* | -1.8 | 4.9 | 3.8 | 4.3 | 4.5
FC(F)(F)c1ccccc1Cc1c(C2CCCCC2)nc2ccc(Cl)cn12 | -1.5 | 0.7 | -1.1 | x | x | x | x
CC(=O)NC1(c2ccc(F)cc2)CCN(Cc2[nH]c3ccccc3c2Cl)CC1 | x | x | x | -103.2 | x | 9.1 | x
O=C(CSc1nnc(-c2cccs2)n1-c1cccc(Cl)c1)c1cccc2c1OCCO2 | 8.7 | 79.4* | -0.2 | 14.2 | 3.8 | 22.8 | 85.1* | RORg DNA counter=>40
Cc1cc(C(=O)OCC(=O)NCc2ccccc2)c2ccccc2n1 | -24.7 | -0.9 | 0.0 | x | x | x | x
COc1ccc(C(=O)n2cnc(N)n2)cc1 | -6.6 | -2.6 | 0.4 | 20.9 | -0.5 | 13.3 | x
SMILES | SKN-1 block | NR1D1 modulator | PG9 Ab binder | EP2 modulator | RAM inhibit | EP2 antag | NR1D1 mod conf | others
CC(C)(C#N)Cc1cc(CC(C)(C)C#N)cc(C(C)(C)C)c1 | 5.5 | 21.7* | -0.3 | x | x | x | 43.1* | RORg DNA counter=>40
C=CCNC(=O)C1CC(c2cccc(Br)c2)=NO1 (stereo not drawn) | x | x | x | -35.9 | x | 4.6 | x
COc1ccc(/C=N/N=C2/SCC(=O)N2Cc2ccccc2)cc1 | -10.2 | 0.9 | -0.6 | 5.0 | x | 6.5 | x
CCC(C)(C)c1ccc(OCCCC[n+]2cccc(C)c2C)c(C(C)(C)CC)c1 | -27.5 | 41.7* | -1.1 | -6.6 | x | 20.6 | 43.0*
O=C(CSc1nnc(-c2ccncc2)n1-c1ccc(Cl)cc1)c1ccc(Cl)c(Cl)c1 | x | 31.1* | x | x | x | x | 30.8* | RORg DNA counter=>40
CN(C)c1ncnc2c1ncn2[C@H]1CN(Cc2cccs2)C[C@@H](CO)O1 | 6.6 | 23.9* | 0.2 | x | x | x | -1.1
O=C(NC1CCCCC1)C(c1ccccn1)N(Cc1ccc(F)cc1)C(=O)Cc1cccs1 (stereo not drawn) | x | x | x | 5.7 | x | 8.8 | x
Cc1nnsc1-c1onc(C)c1C(=O)Nc1cc(Cl)cc(Cl)c1 | -5.2 | 24.8* | -1.1 | 26.5 | x | 2.9 | 11.5
NS(=O)(=O)c1ccc(CCNC(=O)c2ccc3c(c2)N(Cc2ccccc2)CCS3)cc1 | 18.3 | 39.3* | 3.8 | x | x | x | 13.3
CCn1cc(S(=O)(=O)N2CCCC(COc3cccc(OC)c3)C2)c(C)n1 (stereo not drawn) | x | x | x | -32.6 | x | 8.0 | x
O=C(CSC1=NS(=O)(=O)c2ccccc21)Nc1ccccc1 | 6.2 | 6.4 | -0.2 | -19.9 | -1.4 | 17.3 | x
CC(CO)Nc1nc(SCc2ccccc2)nc2sc3c(c12)CCC3 (stereo not drawn) | 6.0 | -5.4 | -3.9 | 24.6 | 0.8 | 1.9 | x
CNC(=O)Cn1cnc2c1c(=O)n(C)c(=O)n2C | x | x | x | -3.2 | x | 8.0 | x
CCOC(=O)/C(=C/C=C1\Sc2cc(OCC)c(OCC)cc2N1CC)C(C)=O | -7.9 | 31.7* | -12.4 | -16.3 | -0.4 | 12.4 | -4.7
CCOC(=O)C1=CN(CC)CCC1=O | -2.4 | 24.8* | -2.7 | x | x | x | -1.9
CCc1cc2c(=O)c(-c3cnn(-c4ccccc4)c3)c(C)oc2cc1OCC(=O)Nc1ccc(F)c(F)c1 | -0.9 | 30.9* | -1.1 | -13.9 | 3.3 | 13.7 | 12.7
CCOc1ccc(C(C)=O)cc1COC(=O)c1cc([N+](=O)[O-])ccc1N1CCOCC1 | -9.4 | 13.7* | 0.4 | x | x | x | -3.3
C=CCn1c(SCc2nc3ccccc3c(=O)[nH]2)nnc1-c1cc2cc(Cl)ccc2o1 | -8.2 | 25.9* | -1.2 | 17.2 | 3.4 | 25.9 | 30.0*
CCC(c1nnnn1C1CCCCC1)N1CCN(CC)CC1 (stereo not drawn) | x | x | x | -27.2 | x | 10.4 | x
O=c1c2ccccc2ncn1-c1ccc(Cl)c(Cl)c1 | 10.6 | 29.5* | -1.0 | 25.2 | 2.7 | 2.8 | 36.8* | RORg DNA counter=>40
CCOc1ccc(Nc2nc3ccccc3n3nnnc23)cc1 | 9.3 | -2.6 | 2.5 | -4.1 | 1.2 | 12.8 | x
CCn1cc(C(=O)NCCc2ccc(Cl)cc2)c(=O)c2ccc(C)nc21 | -5.1 | 29.1* | -1.2 | x | x | x | 14.5
CCSC1=C(C#N)C2(CCCCC2)C2=C(CC(C)(C)CC2=O)N1 | 3.6 | 22.3* | -0.4 | 16.1 | 1.8 | 8.2 | 2.3

Assay outcomes from PubChem.
